Measurements reported in PubChem BioAssay (NCI).
Compounds without any hit were thinned out: in the full panel of roughly 79,000, 15% have a hit. Calls of active or inactive are those of the source. Cut-off read from the data, not from the text of the source: active = growth inhibition above about 70%; inactive = the rest.

Columns and labels:
[1] = NCI Yeast Anticancer Drug Screen. Data for the wt2 strain (AID 169);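 note: 0% = growth of vehicle-treated yeast cultures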; conditions: S. cerevisiae wt2 strain growth inhibition, stronger effect = higher value
In short: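 Growth of compound-treated yeast is measured and expressed as inhibition relative to vehicle-only controls.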

[2] = NCI Yeast Anticancer Drug Screen. Data for the mlh1 strain (AID 171);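 note: 0% = growth of vehicle-treated control cultures of the same strain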; conditions: S. cerevisiae mlh1 strain growth inhibition, stronger effect = higher value
In short: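 Test agents were incubated with yeast bearing a defined DNA damage repair or cell cycle control alteration; values are growth inhibition normalised to vehicle-treated cultures.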

[3] = NCI Yeast Anticancer Drug Screen. Data for the sgs1 strain (AID 173);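 note: 0% = growth of vehicle-only control cultures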; conditions: S. cerevisiae sgs1 mutant, stronger effect = higher value
In short: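 Strain with an altered DNA repair or cell cycle pathway exposed to compound. Growth then measured. Value = inhibition versus vehicle control.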

[4] = NCI Yeast Anticancer Drug Screen. Data for the mlh1 rad18 strain (AID 175); conditions: S. cerevisiae mlh1 rad18 strain growth inhibition, stronger effect = higher value
In short: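 A repair-deficient yeast strain is exposed to test compound, and growth is scored relative to vehicle-treated controls.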

[5] = NCI Yeast Anticancer Drug Screen. Data for the rad18 strain (AID 177); conditions: S. cerevisiae rad18 mutant growth inhibition, stronger effect = higher value
In short: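 DNA-repair-defective yeast; compound treatment; growth inhibition scored against vehicle.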

[6] = NCI Yeast Anticancer Drug Screen. Data for the rad52 strain (AID 147);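 note: 0% = growth of vehicle-treated control cultures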; conditions: S. cerevisiae rad52 mutant growth inhibition, stronger effect = higher value
In short: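 Growth of repair-deficient yeast cells was compared between compound-treated and vehicle-treated cultures to give percent inhibition.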

[7] = NCI Yeast Anticancer Drug Screen. Data for the wt1 strain (AID 149);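 note: 0% = growth of vehicle-treated wt1 cultures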; conditions: S. cerevisiae wt1 strain (SPY 50644) growth inhibition, stronger effect = higher value
In short: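 Measured: growth of wt1 yeast under compound versus vehicle treatment, reported as inhibition.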

[8] = NCI Yeast Anticancer Drug Screen. Data for the rad50EPP+ strain (AID 151);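 note: 0% = growth of vehicle-treated control cultures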; conditions: S. cerevisiae rad50 mutant strain, stronger effect = higher value
In short: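 Measured: growth inhibition of rad50EPP+ yeast. Reference: vehicle-treated controls. Screen uses strains with defined genetic alterations in DNA damage repair or cell cycle control.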

[9] = NCI Yeast Anticancer Drug Screen. Data for the mgt1 strain (AID 153); conditions: S. cerevisiae mgt1 mutant growth inhibition, stronger effect = higher value
In short: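 Compounds were applied to mgt1 mutant yeast, and growth was then compared against vehicle-treated control cultures to give percent inhibition.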

[10] = NCI Yeast Anticancer Drug Screen. Data for the rad50 strain (AID 155);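 note: 0% = growth of vehicle-only cultures of the same strain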; conditions: S. cerevisiae rad50 strain growth inhibition, stronger effect = higher value
In short: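 Growth of the mutant yeast was measured after compound exposure and referenced to vehicle-treated cultures.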

[11] = NCI Yeast Anticancer Drug Screen. Data for the mec2-1 strain (AID 157); conditions: S. cerevisiae mec2-1 strain, stronger effect = higher value
In short: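 Compounds were applied to mec2-1 yeast cells. Their growth was then compared with that of vehicle-treated cultures to give growth inhibition.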

[12] = NCI Yeast Anticancer Drug Screen. Data for the rad14 strain (AID 159);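 note: 0% = growth of vehicle-treated control cultures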; conditions: S. cerevisiae rad14 strain growth inhibition, stronger effect = higher value
In short: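 Here, inhibition of yeast growth was measured after compound exposure, using a strain with a genetic defect in DNA damage repair and vehicle-treated cultures as the reference.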

[13] = NCI Yeast Anticancer Drug Screen. Data for the sgs1 mgt1 strain (AID 161);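 note: 0% = growth of cultures given vehicle only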; conditions: S. cerevisiae sgs1 mgt1 strain, stronger effect = higher value
In short: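 Compounds are added to genetically altered yeast, and growth is compared with cultures given vehicle alone to give percent inhibition.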

[14] = NCI Yeast Anticancer Drug Screen. Data for the CLN2oe strain (AID 163);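 note: 0% = growth of vehicle-only control cultures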; conditions: S. cerevisiae CLN2oe strain, stronger effect = higher value
In short: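 Cells of an engineered yeast line with disturbed cell-cycle regulation are treated with compound. Inhibition of growth is then calculated relative to the vehicle-treated reference.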

[15] = NCI Yeast Anticancer Drug Screen. Data for the cln2 rad14 strain (AID 165);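 note: 0% = growth equal to vehicle treated cultures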; conditions: S. cerevisiae cln2 rad14 strain, stronger effect = higher value
In short: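 Strain: cln2 rad14 yeast, altered in cell cycle control and DNA damage repair. Read-out: growth inhibition vs vehicle.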

[16] = NCI Yeast Anticancer Drug Screen. Data for the bub3 strain (AID 167); conditions: S. cerevisiae bub3 mutant strain, stronger effect = higher value
In short: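 Whole-cell yeast assay. The mutant strain was incubated with compounds, and growth inhibition was determined by comparison with vehicle-treated cells.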

[17] = at 5.0 µM (retest, dose inferred, filed as 0.5)
[18] = at 50.0 µM (retest, dose inferred, filed as 5.0)

Measured: growth inhibition

O=c1[nH]c2ccccc2c2nc3ccccc3n12
active: [4]; [18] 86%
inactive: [1]; at 33.0 µM -15% | [1]; at 100.0 µM 26% | [2]; at 1.2 µM -40% | [2]; at 3.7 µM -22% | [2]; at 11.0 µM -14% | [2]; at 33.0 µM 38% | [2]; at 100.0 µM 37% | [3]; at 1.2 µM -43% | [3]; at 3.7 µM -58% | [3]; at 11.0 µM -64% | [3]; at 33.0 µM 23% | [3]; at 100.0 µM -14% | [4]; [17] 49% | [4]; at 50.0 µM 47.1% | [5]; at 1.2 µM -29% | [5]; at 3.7 µM -22% | [5]; at 11.0 µM -20% | [5]; at 33.0 µM 27% | [5]; at 100.0 µM 9%

COc1ccc2oc(-c3ccc(Cl)cc3)c(N3CCN(C)CC3)c2c1
inactive: [6]; at 1.2 µM -1% | [6]; at 3.7 µM 0% | [7]; at 1.2 µM -1% | [7]; at 3.7 µM -3% | [7]; at 11.0 µM 30% | [8]; at 1.2 µM -1% | [8]; at 3.7 µM -4% | [8]; at 11.0 µM 28% | [9]; at 1.2 µM -2% | [9]; at 3.7 µM -1% | [10]; at 1.2 µM -3% | [10]; at 3.7 µM 0% | [10]; at 50.0 µM 56.3% | [11]; at 1.2 µM -3% | [11]; at 3.7 µM -3% | [11]; [17] 9% | [11]; at 50.0 µM 54.7% | [12]; at 1.2 µM 0% | [12]; at 3.7 µM 13% | [13]; [17] 23% | [13]; at 50.0 µM 58.5% | [14]; at 1.2 µM -6% | [14]; at 3.7 µM -5% | [15]; [17] 17% | [16]; at 1.2 µM -3% | [16]; at 3.7 µM -6% | [16]; [17] 17% | [16]; at 50.0 µM 62.1% | [1]; at 1.2 µM 0% | [1]; at 3.7 µM -3% | [2]; at 1.2 µM -2% | [2]; at 3.7 µM 0% | [3]; at 1.2 µM -1% | [3]; at 3.7 µM 0% | [4]; [17] 59% | [4]; at 50.0 µM 51.5% | [5]; at 1.2 µM 1% | [5]; at 3.7 µM 4%
active: [6]; at 11.0 µM 91% | [6]; at 33.0 µM 98% | [6]; at 100.0 µM 99% | [7]; at 33.0 µM 99% | [7]; at 100.0 µM 99% | [8]; at 33.0 µM 99% | [8]; at 100.0 µM 99% | [9]; at 11.0 µM 99% | [9]; at 33.0 µM 100% | [9]; at 100.0 µM 99% | [10]; [17] 79% | [10]; at 11.0 µM 94% | [10]; at 33.0 µM 99% | [10]; [18] 99% | [10]; at 100.0 µM 99% | [11]; at 11.0 µM 87% | [11]; at 33.0 µM 98% | [11]; [18] 100% | [11]; at 100.0 µM 99% | [12]; at 11.0 µM 99% | [12]; at 33.0 µM 99% | [12]; at 100.0 µM 99% | [13]; [18] 100% | [14]; at 11.0 µM 98% | [14]; at 33.0 µM 99% | [14]; at 100.0 µM 98% | [15]; [18] 98% | [15]; at 50.0 µM 99.5% | [16]; at 11.0 µM 98% | [16]; at 33.0 µM 99% | [16]; [18] 99% | [16]; at 100.0 µM 99% | [1]; at 11.0 µM 97% | [1]; at 33.0 µM 99% | [1]; at 100.0 µM 99% | [2]; at 11.0 µM 90% | [2]; at 33.0 µM 99% | [2]; at 100.0 µM 99% | [3]; at 11.0 µM 96% | [3]; at 33.0 µM 99% | [3]; at 100.0 µM 99% | [4]; [18] 99% | [5]; at 11.0 µM 91% | [5]; at 33.0 µM 99% | [5]; at 100.0 µM 99%

Cc1cc(C)c(N2C(=O)CC(Sc3ccccc3N)C2=O)c(C)c1 (stereo unspecified)
inactive: [6]; at 1.2 µM -27% | [6]; at 3.7 µM -20% | [6]; at 11.0 µM -31% | [6]; at 33.0 µM -14% | [6]; at 100.0 µM -22% | [7]; at 1.2 µM -53% | [7]; at 3.7 µM -52% | [7]; at 11.0 µM -58% | [7]; at 33.0 µM -62% | [7]; at 100.0 µM -45% | [8]; at 1.2 µM -15% | [8]; at 3.7 µM -13% | [8]; at 11.0 µM -16% | [8]; at 33.0 µM -11% | [8]; at 100.0 µM 1% | [9]; at 1.2 µM -57% | [9]; at 3.7 µM -57% | [9]; at 11.0 µM -57% | [9]; at 33.0 µM -38% | [9]; at 100.0 µM -21% | [10]; at 1.2 µM -34% | [10]; at 3.7 µM -30% | [10]; [17] 37% | [10]; at 11.0 µM -33% | [10]; at 33.0 µM -42% | [10]; [18] 41% | [10]; at 50.0 µM 30.1% | [10]; at 100.0 µM -27% | [11]; at 1.2 µM -42% | [11]; at 3.7 µM -44% | [11]; [17] 45% | [11]; at 11.0 µM -45% | [11]; at 33.0 µM -36% | [11]; [18] 48% | [11]; at 50.0 µM 48.5% | [11]; at 100.0 µM -24% | [12]; at 1.2 µM -59% | [12]; at 3.7 µM -53% | [12]; at 11.0 µM -53% | [12]; at 33.0 µM -56% | [12]; at 100.0 µM -45% | [13]; [17] 0% | [13]; at 50.0 µM 42.9% | [14]; at 1.2 µM -16% | [14]; at 3.7 µM -11% | [14]; at 11.0 µM -2% | [14]; at 33.0 µM 14% | [14]; at 100.0 µM -2% | [15]; [17] 34% | [15]; at 50.0 µM 6.4% | [16]; at 1.2 µM -48% | [16]; at 3.7 µM -43% | [16]; [17] -26% | [16]; at 11.0 µM -51% | [16]; at 33.0 µM -48% | [16]; at 50.0 µM 51.6% | [16]; at 100.0 µM -51% | [1]; at 1.2 µM -14% | [1]; at 3.7 µM -19% | [1]; at 11.0 µM -1% | [1]; at 33.0 µM -8% | [1]; at 100.0 µM 19% | [2]; at 1.2 µM -33% | [2]; at 3.7 µM -27% | [2]; at 11.0 µM -27% | [2]; at 33.0 µM -23% | [2]; at 100.0 µM 1% | [3]; at 1.2 µM -37% | [3]; at 3.7 µM -41% | [3]; at 11.0 µM -34% | [3]; at 33.0 µM -28% | [3]; at 100.0 µM -21% | [4]; [17] 24% | [4]; [18] 44% | [4]; at 50.0 µM 34.3% | [5]; at 1.2 µM -54% | [5]; at 3.7 µM -45% | [5]; at 11.0 µM -38% | [5]; at 33.0 µM -47% | [5]; at 100.0 µM -44%
active: [13]; [18] 91% | [15]; [18] 76% | [16]; [18] 91%
